This is an account of results in PubChem BioAssay (NCATS).

Records with an inconclusive call do not appear. The source made the active and inactive calls. Unless noted, calls follow the shape of the dose curve; as a rule, active = well fitted curve in either direction with a large enough effect (not every such curve was filed as active); inconclusive = small, poorly fitted or top-dose-only effect, or another doubt; inactive = flat fitted curve, though single readings scatter. Bounds are passed on as bounds.

Assay [1] concerns the target Lysosomal acid glucosylceramidase (Homo sapiens) (UniProt P04062). Description: Glucocerebrosidase-p2 (AID 348; in the data active = potency below about 10 µM; also: potency is read from the fitted curve at half-maximal effect). The conditions noted are these: purified GBA, blue fluorogenic substrate, 40 min. Put shortly: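 Compounds titrated from 0.6 nM upwards against 0.2 nM enzyme in pH 5.9 citric acid/KH2PO4, taurocholate, tween-20; blue fluorogenic substrate 80 uM, 40 min room temperature, stopped and read Ex 365/Em 440 for AC50.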

Assay [2] is described as follows: AP1 Signaling Pathway (AID 357).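 Also: ME-180 reporter cells stimulated with EGF at its EC50 level; % is scaled to controls: 0 for no effect and ±100 for the full control effect.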 Particulars: ME-180 AP-1-bla reporter, EGF-induced, beta-lactamase ratio, 5 h; at 7.69 µM (top of the series) unless noted. Summed up:
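Titration-series screen for positive or negative modulators of EC50 EGF-induced signaling in ME-180 cells carrying an AP-1-driven beta-lactamase reporter. After 5 hours at 37 degrees Celsius, CCF4 460nm/530nm emission ratio gave %Activity; AC50 values derived.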

In assay [3] the target is Cytochrome P450 1A2 (Homo sapiens) (UniProt P05177). Description: p450-cyp1a2 (AID 410; calls by dose curve; also: potency is read from the fitted curve at half-maximal effect;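 as to activity change, negative = inhibition: -100% = full effect of reference inhibitor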). Particulars: recombinant CYP1A2, luciferin-ME demethylation, luminescence; series mostly up to 57 µM. Put shortly: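 Luminescent readout of luciferin formed from Luciferin-ME by human CYP1A2; data normalized against complete inhibition by 57 uM furafylline. Enzyme 20nM, substrate 100uM at Km, 100mM KPO4 buffer, 60 min reaction at room temperature.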

Assay [4] in a line: Stat Signaling Pathway (AID 446).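 Also: ME-180 cervical cancer cells given 40 pM IL-6 alongside compound; SIE-controlled beta-lactamase reporter measured as 460/530 nm FRET emission ratio; % is scaled to controls: 0 for no effect and ±100 for the full control effect.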 The conditions noted are these: ME-180 (cervical carcinoma) SIE beta-lactamase reporter, IL-6 stimulated, 5 h; at 7.69 µM (top of the series) unless noted. Put shortly:
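IL-6/STAT signaling read in ME-180 cells via an SIE beta-lactamase reporter. Stimulus was 40 pM IL-6 (its AC50) for 5 hrs, so both activation and inhibition register.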

In assay [5] the target is Glucocorticoid receptor (Homo sapiens) (UniProt P04150). The assay can be described thus: GR-EFC Redistribution (AID 451; calls by dose curve; also: potency is read from the fitted curve at half-maximal effect). The conditions noted are these: CHO-K1 GR-EFC translocation, beta-gal luminescence, 2 h. Put shortly:
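Translocation of GR-ED fusion to nuclear EA restores b-gal, read by luminescence after 1 h room-temperature detection. Engineered CHO-K1 biosensor cells, 1,000/well, exposed 2 h at 37 C to titrations up to 46 uM final.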

Assay [6] addresses Mitogen-activated protein kinase 10 (Mus musculus) (UniProt Q61831). Description: JNK3 AlphaScreen Assay (AID 530).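 Also: kinase came from lysate of stimulated human HepG2 cells; signal reports phosphorylation of biotinylated GST-cJun 1-79 at Ser73 with 10 µM ATP; % is scaled to controls: 0 for no effect and ±100 for the full control effect.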 The conditions noted are these: JNK3 lysate, c-Jun phosphorylation; series mostly up to 57.1 µM. Summed up:
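Compound titrations were preincubated 15 minutes at room temperature with substrate, antibody and pre-activated JNK3-containing HepG2 lysate. Reactions were started with 10 uM ATP and stopped with EDTA-containing bead buffer for AlphaScreen detection.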

In assay [7] the target is 3',5'-cyclic-AMP phosphodiesterase 4B (Homo sapiens) (UniProt Q07343). Description: qHTS Assay for Inhibitors of PDE-IV (AID 607; active = well fitted activation curve with a large enough effect in the main read-out, with a control signal flat, not every such curve was filed as active; also: % of control where 0% means no effect). The conditions noted are these: HEK293 ACTOne CNG channel cells, membrane potential fluorescence; series mostly up to 22.9 µM. Summed up: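 Live HEK293 cells with a modified cyclic nucleotide-gated (CNG) channel report intracellular cAMP via membrane-potential dye fluorescence (ex 535/em 590 nm). Endogenous PDE-IV was targeted. Compounds were tested at up to 22.9 uM final; RO 20-1724 100 uM served as control.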

For assay [8], the target named is Cytochrome P450 3A4 (Homo sapiens) (UniProt P08684). The assay can be described thus: qHTS Assay for Activators of Cytochrome P450 3A4 (AID 885; active = well fitted curve in the direction sought with a large enough effect; an effect the other way counts as inactive or inconclusive; also: nearly all actives have a fitted effect of over 65% in size; also: potency is read from the fitted curve at half-maximal effect). Particulars: recombinant CYP3A4, Luciferin-PPXE luminescence, 60 min; series mostly up to 57.1 µM. Summed up:
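Quantitative HTS format: compounds preincubated with 20nM human CYP3A4 and Luciferin-PPXE substrate at KM, reaction started by NADPH regeneration, stopped after 60 min, luciferase luminescence read 20 min later.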

The nature of assay [9]: qHTS Assay for Lipid Storage Modulators (AID 1519; calls by dose curve). The conditions noted are these: Drosophila S3 cells, BODIPY lipid droplet/cell ratio, laser cytometry, cells loaded with oleic acid; for activity change, negative = inhibition: at 57.5 µM (top of the series). Put shortly: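 Cells seeded at 5,000 per well were treated with compounds over a concentration series and loaded with oleic acid (400 uM, as added). Lipid droplet fluorescence (488 nm excitation, 500-530 nm channel) was read by laser-scanning cytometry and normalized to 20 uM Triacsin C.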

Assay [10] can be described thus: Primary qHTS for small molecule stabilizers of the endoplasmic reticulum resident proteome: Secreted ER Calcium Modulated Protein (SERCaMP) assay (AID 1508630; active = well fitted curve in the direction sought with a large enough effect; an effect the other way counts as inactive or inconclusive; also: % is scaled to controls: 0 for no effect and ±100 for the full control effect). The conditions noted are these: SH-SY5Y GLuc-SERCaMP (Gaussia luciferase released on ER calcium loss) secretion, thapsigargin, luminescence; series mostly up to 38.4 µM. Put shortly: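 GLuc-SERCaMP-expressing SH-SY5Y cells, pretreated 16 h with compound, are challenged with thapsigargin to empty ER calcium stores; after 4 h, coelenterazine is added directly to the medium and luminescence is imaged.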

Assay [11] deals with Cytochrome P450 3A4 (Homo sapiens) (UniProt P08684). The assay can be described thus: qHTS Assay for Inhibitors and Substrates of Cytochrome P450 3A4 (AID 884; active = well fitted curve in the direction sought with a large enough effect; an effect the other way counts as inactive or inconclusive; also: nearly all actives have a fitted effect of over 50% in size; also: potency is read from the fitted curve at half-maximal effect). Particulars: recombinant CYP3A4, Luciferin-PPXE luminescence; series mostly up to 57.1 µM. Put shortly: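 20 nM human CYP3A4 with 25 uM Luciferin-PPXE (at KM) in 200 mM KPO4, preincubated 10 min with compound; NADPH regeneration started a 60 min RT reaction. Luciferin detected by luminescence, normalized to 57 uM ketoconazole as full inhibition.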

The target in assay [12] is Cytochrome P450 2D6 (Homo sapiens) (UniProt P10635). Description: qHTS Assay for Inhibitors and Substrates of Cytochrome P450 2D6 (AID 891; active = well fitted curve in the direction sought with a large enough effect; an effect the other way counts as inactive or inconclusive; also: potency is read from the fitted curve at half-maximal effect; nearly all actives have a fitted effect of over 60% in size). The conditions noted are these: recombinant CYP2D6, luciferin-ME EGE luminescence; series mostly up to 57.1 µM. Put shortly: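 Human CYP2D6 (5 nM) with 30 uM Luciferin-ME EGE (at Km) in 100 mM KPO4, compound preincubated 10 min, then NADPH regeneration system for 60 min at room temperature. Luciferin read by luminescence; normalized to 1.43 uM quinidine.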

Where [13] appears, read: measured here: cell count channel max response.
The mark [14] stands for this setting: measured here: lipid channel max response.

Cytochrome P450 1A2 (Homo sapiens), sequence (P05177 whole entry, looked up): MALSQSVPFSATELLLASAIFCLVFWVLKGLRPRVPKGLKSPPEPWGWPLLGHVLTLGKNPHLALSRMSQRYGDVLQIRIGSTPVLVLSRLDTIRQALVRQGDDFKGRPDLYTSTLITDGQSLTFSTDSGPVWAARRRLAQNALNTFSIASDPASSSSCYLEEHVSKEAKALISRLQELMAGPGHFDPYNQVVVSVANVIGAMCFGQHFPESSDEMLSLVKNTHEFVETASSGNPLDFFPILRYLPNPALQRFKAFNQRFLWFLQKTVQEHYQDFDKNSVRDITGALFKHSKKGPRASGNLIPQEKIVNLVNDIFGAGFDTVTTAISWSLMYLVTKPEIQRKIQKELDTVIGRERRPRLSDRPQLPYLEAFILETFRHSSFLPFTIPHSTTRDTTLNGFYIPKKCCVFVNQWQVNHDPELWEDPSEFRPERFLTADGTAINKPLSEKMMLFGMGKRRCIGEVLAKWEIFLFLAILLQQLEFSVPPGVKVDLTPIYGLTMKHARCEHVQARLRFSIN
3',5'-cyclic-AMP phosphodiesterase 4B (Homo sapiens), sequence (Q07343 whole entry, looked up): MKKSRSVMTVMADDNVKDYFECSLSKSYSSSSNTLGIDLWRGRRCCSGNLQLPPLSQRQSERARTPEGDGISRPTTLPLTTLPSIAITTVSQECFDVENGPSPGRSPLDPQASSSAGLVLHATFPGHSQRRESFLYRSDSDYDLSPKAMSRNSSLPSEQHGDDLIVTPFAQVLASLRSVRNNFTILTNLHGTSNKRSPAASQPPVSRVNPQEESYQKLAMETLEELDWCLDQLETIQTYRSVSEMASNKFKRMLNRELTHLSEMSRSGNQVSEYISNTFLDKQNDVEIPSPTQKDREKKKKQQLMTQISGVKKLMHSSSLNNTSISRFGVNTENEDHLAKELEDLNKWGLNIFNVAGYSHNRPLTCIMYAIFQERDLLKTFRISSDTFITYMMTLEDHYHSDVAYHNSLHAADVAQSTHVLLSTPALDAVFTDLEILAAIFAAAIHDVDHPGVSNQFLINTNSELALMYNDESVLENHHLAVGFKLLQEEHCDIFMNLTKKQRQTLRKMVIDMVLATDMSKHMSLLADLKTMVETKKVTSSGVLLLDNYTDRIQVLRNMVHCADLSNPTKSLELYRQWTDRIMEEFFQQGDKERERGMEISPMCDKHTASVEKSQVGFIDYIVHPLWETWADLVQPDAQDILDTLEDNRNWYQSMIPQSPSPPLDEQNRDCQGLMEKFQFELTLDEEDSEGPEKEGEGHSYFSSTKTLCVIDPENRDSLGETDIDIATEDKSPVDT
Glucocorticoid receptor (Homo sapiens), sequence (P04150 whole entry, looked up, the tested form may be a part): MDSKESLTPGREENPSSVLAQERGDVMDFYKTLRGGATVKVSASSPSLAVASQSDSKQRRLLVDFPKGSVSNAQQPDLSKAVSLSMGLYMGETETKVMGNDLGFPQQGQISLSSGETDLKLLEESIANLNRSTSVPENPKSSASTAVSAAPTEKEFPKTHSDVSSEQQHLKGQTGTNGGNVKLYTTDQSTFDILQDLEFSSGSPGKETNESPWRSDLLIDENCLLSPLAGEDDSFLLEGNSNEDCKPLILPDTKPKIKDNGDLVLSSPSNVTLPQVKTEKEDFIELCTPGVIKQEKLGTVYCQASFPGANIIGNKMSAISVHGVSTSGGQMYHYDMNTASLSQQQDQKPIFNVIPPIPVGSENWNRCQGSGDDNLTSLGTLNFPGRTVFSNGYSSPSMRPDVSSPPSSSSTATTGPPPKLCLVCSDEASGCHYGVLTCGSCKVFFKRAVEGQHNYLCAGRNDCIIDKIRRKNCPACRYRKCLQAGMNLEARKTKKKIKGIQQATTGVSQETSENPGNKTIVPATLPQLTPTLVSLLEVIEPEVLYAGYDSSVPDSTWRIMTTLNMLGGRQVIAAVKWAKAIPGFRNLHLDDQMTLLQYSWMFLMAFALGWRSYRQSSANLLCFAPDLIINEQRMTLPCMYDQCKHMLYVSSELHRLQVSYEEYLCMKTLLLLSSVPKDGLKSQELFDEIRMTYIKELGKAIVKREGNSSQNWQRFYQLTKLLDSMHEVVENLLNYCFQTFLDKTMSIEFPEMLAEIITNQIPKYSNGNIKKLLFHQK
Lysosomal acid glucosylceramidase (Homo sapiens), sequence (P04062 whole entry, looked up): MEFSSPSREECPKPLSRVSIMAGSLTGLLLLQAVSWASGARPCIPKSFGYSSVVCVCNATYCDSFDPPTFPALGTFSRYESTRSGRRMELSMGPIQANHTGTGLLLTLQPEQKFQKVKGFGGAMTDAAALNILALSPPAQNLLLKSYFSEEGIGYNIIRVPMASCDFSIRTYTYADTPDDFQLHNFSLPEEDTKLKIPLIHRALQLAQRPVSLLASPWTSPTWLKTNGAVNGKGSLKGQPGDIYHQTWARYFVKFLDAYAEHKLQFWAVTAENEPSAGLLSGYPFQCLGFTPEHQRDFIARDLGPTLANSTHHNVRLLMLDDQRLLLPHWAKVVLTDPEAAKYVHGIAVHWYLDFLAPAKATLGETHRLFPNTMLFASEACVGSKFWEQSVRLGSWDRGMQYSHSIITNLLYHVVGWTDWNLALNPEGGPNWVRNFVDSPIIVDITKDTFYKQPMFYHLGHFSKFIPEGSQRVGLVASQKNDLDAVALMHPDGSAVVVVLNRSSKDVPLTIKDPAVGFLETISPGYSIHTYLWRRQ
Cytochrome P450 3A4 (Homo sapiens), sequence (P08684 whole entry, looked up): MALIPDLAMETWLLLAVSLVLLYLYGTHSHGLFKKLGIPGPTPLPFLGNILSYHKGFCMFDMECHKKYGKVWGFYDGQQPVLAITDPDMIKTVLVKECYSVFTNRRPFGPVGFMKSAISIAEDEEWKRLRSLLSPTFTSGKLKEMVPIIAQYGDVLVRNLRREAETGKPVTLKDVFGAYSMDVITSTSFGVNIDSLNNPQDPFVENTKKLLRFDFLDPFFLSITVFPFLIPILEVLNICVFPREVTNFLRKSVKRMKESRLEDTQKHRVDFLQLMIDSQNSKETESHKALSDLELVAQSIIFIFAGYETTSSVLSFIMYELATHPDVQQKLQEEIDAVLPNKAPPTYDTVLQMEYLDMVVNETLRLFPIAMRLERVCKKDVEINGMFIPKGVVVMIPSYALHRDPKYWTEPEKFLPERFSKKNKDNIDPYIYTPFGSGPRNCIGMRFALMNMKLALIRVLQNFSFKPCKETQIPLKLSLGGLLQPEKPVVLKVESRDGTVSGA
Cytochrome P450 2D6 (Homo sapiens), sequence (P10635 whole entry, looked up): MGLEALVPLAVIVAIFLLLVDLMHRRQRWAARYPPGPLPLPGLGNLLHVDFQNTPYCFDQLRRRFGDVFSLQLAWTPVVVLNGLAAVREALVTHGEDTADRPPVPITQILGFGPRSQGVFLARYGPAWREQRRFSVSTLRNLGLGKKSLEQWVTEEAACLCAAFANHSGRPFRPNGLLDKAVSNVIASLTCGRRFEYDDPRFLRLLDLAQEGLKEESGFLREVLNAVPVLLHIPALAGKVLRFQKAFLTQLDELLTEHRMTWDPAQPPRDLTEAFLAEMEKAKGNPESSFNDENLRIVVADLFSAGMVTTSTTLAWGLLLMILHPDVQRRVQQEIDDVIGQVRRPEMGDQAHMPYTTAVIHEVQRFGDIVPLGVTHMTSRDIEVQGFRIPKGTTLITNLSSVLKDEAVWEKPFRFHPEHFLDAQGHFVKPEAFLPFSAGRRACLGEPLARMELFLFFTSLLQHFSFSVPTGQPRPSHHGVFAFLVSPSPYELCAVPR

For the molecule `O=C(c1cc(C(F)(F)F)cc(C(F)(F)F)c1)N1CCC[C@@]2(CCN(c3ncccn3)C2)C1`, the values for the Potency in assay [1] and in assay [5] were > 11.4 µM (inactive) and > 46 µM (inactive), respectively. Further, the activity change, negative = inhibition is 8.42% (inactive) in [2] and 4.69% (inactive) in [9]. In addition, the Potency result in assay [3], in assay [6], in assay [7] and in assay [8] was “inactive” in each case. Further, in assay [4], the activity, negative = inhibition was -17.1% (inactive). Further, the max response turned out to be 8.96% in assay [9] (setting [13]) and 17.5% in assay [9] (setting [14]). For the same molecule, in [10], the result was inactive.

In the case of `c1ccc(-c2cccc(N3CCC4(CCNCC4)CC3)c2)cc1`, the Potency in assay [1] was > 11.4 µM (inactive); in [3], 15.8 µM (active); in assay [5], > 46 µM (inactive). The figures for the activity change, negative = inhibition in [2] and in assay [9] were -2.96% (inactive) and 2.27% (inactive), respectively. The activity, negative = inhibition in assay [4] is -2.71% (inactive). The Potency entry in [6], in [7] and in [8] was “inactive” throughout. In addition, the max response in assay [9] (setting [13]) is -17%; in assay [9] (setting [14]), -12.4%. Also, in assay [10], the result was inactive.

In the case of `O=C(c1cc(C(F)(F)F)cc(C(F)(F)F)c1)N1CCC[C@@]2(CCN(c3ccccc3)C2)C1`, the Potency was > 11.4 µM (inactive) in [1] and > 46 µM (inactive) in [5]. In addition, the activity change, negative = inhibition in assay [2] was 0.763% (inactive); in [9], -3.81% (inactive). The Potency result in assay [3], in assay [6], in [7] and in assay [8] was “inactive” in each case. For the same molecule, the activity, negative = inhibition in [4] was 2.5% (inactive). Also, the max response in [9] (setting [13]) and in assay [9] (setting [14]) was 10.6% each time. In addition, the outcome in assay [10] was inactive.

Consider `COc1ccc(NC(=O)N2CCCC3(CCN(S(=O)(=O)c4ccccc4)CC3)C2)cc1`, for which the Potency was > 11.4 µM (inactive) in [1], > 46 µM (inactive) in [5] and 7.94 µM (active) in assay [11]. For the same molecule, the activity change, negative = inhibition is -4.9% (inactive) in assay [2] and 2.57% (inactive) in assay [9]. Besides, the Potency entry in [3], in assay [6], in assay [7] and in assay [8] was “inactive” each time. Further, the activity, negative = inhibition in assay [4] is -19% (inactive). The max response in assay [9] (setting [13]) stood at 6.07%; in assay [9] (setting [14]), 10.9%. The outcome in assay [10] was inactive.

For `CC(C)CN1CCCC2(CCN(C(=O)c3cccn3C)CC2)C1`, the Potency in assay [1] is > 11.4 µM (inactive); in assay [5], > 46 µM (inactive). For the same molecule, the activity change, negative = inhibition is -3.67% (inactive) in assay [2] and 6.1% (inactive) in [9]. For the same molecule, the Potency result in [3], in assay [6], in assay [7] and in assay [8] was “inactive” throughout. The activity, negative = inhibition in [4] is 12.4% (inactive). Further, the max response was 16.8% in assay [9] (setting [13]) and 26.5% in assay [9] (setting [14]). Further, in assay [10], the outcome was inactive.

Turning to `O=C(c1ccco1)N1CCC2(CC1)CN(c1ccccn1)C2`, the Potency is > 11.4 µM (inactive) in assay [1], > 46 µM (inactive) in assay [5] and 10 µM (active) in assay [8]. Also, the values for the activity change, negative = inhibition in assay [2] and in assay [9] were 2.14% (inactive) and 5.94% (inactive), respectively. Besides, the Potency result in assay [3], in [6], in assay [7] and in assay [11] was “inactive” in each case. For the same molecule, the activity, negative = inhibition in [4] was -14.8% (inactive). Besides, the max response in assay [9] (setting [13]) worked out at 3%; in assay [9] (setting [14]) it was 11.7%. In [10], the outcome was inactive.

In the case of `O=C(c1cnccn1)N1CCC2(CC1)CN(C(c1ccccc1)c1ccccc1)C2`, the Potency was > 11.4 µM (inactive) in assay [1]; 25.1 µM (active) in assay [3]; > 46 µM (inactive) in [5]; 12.6 µM (active) in assay [8]; 6.31 µM (active) in [12]. Also, the results for the activity change, negative = inhibition in [2] and in assay [9] were -2% (inactive) and 1.71% (inactive), respectively. Besides, in assay [4], the activity, negative = inhibition is -4.86% (inactive). For the same molecule, the Potency entry in assay [6], in assay [7] and in assay [11] was “inactive” in each case. Also, the max response in assay [9] (setting [13]) was determined as 6.7%; in assay [9] (setting [14]), 10.5%. In addition, the outcome in [10] was inactive.
